Values without a mark were called inactive. Records with an inconclusive call do not appear. A call without a number means that no potency is given here. The source made the active and inactive calls. Unless noted, calls follow the shape of the dose curve; as a rule, active = well fitted curve in the direction sought with a large enough effect in the repeat runs; inconclusive = weak or mixed curves; inactive = no such curve, though single readings can be large; an effect the other way counts as inactive or inconclusive.
Legend:
[1] = qHTS assay to identify small molecule agonists of the hypoxia (HIF-1) signaling pathway - cell viability counter screen (AID 1224844; calls by dose curve; also: nearly all actives have a fitted effect of over 50% in size); details: HRE-bla ME-180 viability, CellTiter-Glo luminescence, 17 h; series mostly up to 76.8 µM
Method in brief: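 ME-180 HRE-bla cells, 2,000/well, 0.5% dialyzed FBS; 5 hr settle, 17 hr compound at 37C/5% CO2; CCF4-AM reporter read first, then CellTiter-Glo luminescence after 30 min RT.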

[2] = qHTS assay to identify small molecule agonists of H2AX (AID 1224845; active = well fitted activation curve with a large enough effect in the signal ratio in the repeat runs, not every such curve was filed as active; the % refers to the signal ratio); details: CHO-K1 phospho-H2AX Ser139 HTRF, 3 h; series mostly up to 154 µM
Method in brief: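 Wild-type CHO-K1 cells, plated overnight, exposed 3hr at 37C to 15 concentrations (0.76% DMSO final). Lysed, then HTRF anti-pH2AX (S139) cryptate and anti-H2AX-d2 antibodies, 24 hr room temperature; 665/620 nm emission read.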

[3] = qHTS assay to identify small molecule agonists of the hypoxia (HIF-1) signaling pathway (AID 1224846; active = well fitted activation curve with a large enough effect in the signal ratio in the repeat runs, not every such curve was filed as active; the % refers to the signal ratio); details: HRE-bla ME-180 cells, beta-lactamase ratio, 17 h; series mostly up to 76.8 µM
Method in brief: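 Cell line: CellSensor HRE-bla ME-180; 2,000 cells/well; 0.5% dialyzed FBS; 5 h preincubation; DMSO compound pin transfer; 17 h, 37C, 5% CO2; CCF4-AM added; bla FRET signal scored for activation.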

[4] = qHTS RealTime-Glo MT Cell Viability Assay in HepG2 cells - 24 hour (AID 1224867); details: RealTime-Glo luminescence; series mostly up to 76.8 µM; also: nearly all actives have a fitted effect of over 50% in size
Method in brief: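 Compound treatment began 5 h after plating HepG2 cells (600/well) with NanoLuc luciferase and prosubstrate. Plates stayed at 37 C for 40 h; luminescence was captured at six time points, 0 h through 40 h.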

[5] = qHTS RealTime-Glo MT Cell Viability Assay in HEK293 cells - 32 hour (AID 1224868); details: RealTime-Glo luminescence; series mostly up to 76.8 µM; also: top concentration of the series differs between compounds; nearly all actives have a fitted effect of over 50% in size
Method in brief: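 Quantitative high-throughput screen of the Tox21 10K library in HEK293: cells and RealTime-Glo reagents plated together, compound added at 5 h, luminescence monitored through 40 h at 37 C.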

[6] = A CellTox Green Cytotoxicity Assay to monitor cytotoxicity in HEK293 cells - 0 hour (AID 1224869); details: CellTox Green fluorescence; series mostly up to 76.8 µM; also: nearly all actives have a fitted effect of over 50% in size
Method in brief: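 Nonlytic real-time cytotoxicity: HEK293 + CellTox Green reagent plated, 5 h preincubation, pintool compound addition (23 nL in DMSO), 37 C for 40 h, fluorescence measured at successive time points.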

[7] = qHTS RealTime-Glo MT Cell Viability Assay in HepG2 cells - 40 hour (AID 1224870); details: RealTime-Glo luminescence; series mostly up to 76.8 µM; also: nearly all actives have a fitted effect of over 50% in size; also: potency is read from the fitted curve at half-maximal effect
Method in brief: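 HepG2 cells (600/well) mixed with RealTime-Glo MT reagent, settled 5 h at 37 C/5% CO2 before compound addition. Nonlytic NanoLuc luminescence from viable-cell prosubstrate reduction read repeatedly during 40 h treatment at 37 C.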

[8] = qHTS assay to identify small molecule agonists of H2AX - cell viability counter screen (AID 1224847; calls by dose curve; also: top concentration of the series differs between compounds; nearly all actives have a fitted effect of over 30% in size); details: CHO-K1 viability, CellTiter-Glo luminescence, 3 h; series mostly up to 154 µM
Method in brief: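 Cells plated first: CHO-K1, 1000 per well in 10% FBS medium, incubated overnight at 37C. Then 15-point compound titration added (final DMSO 0.76%) for 3 hr. Finally CellTiter-Glo added and luminescence read.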

[9] = qHTS assay to identify small molecule antagonists of the estrogen related receptor (ERR) signaling pathway from Tox21 library (AID 1224848); details: ERR reporter cell line, luciferase antagonist mode, 18 h; series mostly up to 92.4 µM; also: nearly all actives have a fitted effect of over 50% in size
Method in brief: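 Luminescent reporter read-out (ONE-Glo) from NTP's ERR cell line after 18 h treatment at 37 C with DMSO-dissolved Tox21 compounds; cells pre-plated 6 h beforehand at 2,000 per well.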

[10] = qHTS assay to identify small molecule agonists of the estrogen related receptor (ERR) signaling pathway from Tox21 library (AID 1224849; calls by dose curve; also: nearly all actives have a fitted effect of over 15% in size); details: ERR reporter cell line, ONE-Glo luciferase, 18 h; at 92.4 µM (top of the series) unless noted
Method in brief: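 ERR cells, 6 h pre-incubation 37 C/5% CO2; cpd in DMSO pinned; 18 h 37 C; ONE-Glo added, 30 min RT; luminescence read. Agonist mode, qHTS.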

SMILES | Potency [1] | outcome [2] | outcome [3] | Potency [4] | Potency [5] | outcome [6] | Potency [7] | Potency [8] | Potency [9] | activity change, positive = activation [10]
C/C(=N\NC(=O)Nc1cc(F)cc(F)c1)c1ncccc1C(=O)O | inactive | inactive | inactive | inactive | inactive | inactive | inactive |  |  | 
C1CN2CCC1CC2 | inactive |  | inactive | inactive | inactive | inactive | inactive | inactive |  | 
CCCCCCC1CCOC1=O (centres undefined) | inactive | inactive |  | inactive | inactive | inactive | inactive | inactive | inactive | 0.0938%
CCC(=O)OC1(c2ccccc2)CCN(C)CC1 | inactive | inactive |  | inactive | inactive | inactive | inactive | inactive |  | 
O=c1[nH]oc2c1CCNC2 | inactive | inactive |  | inactive | inactive | inactive | inactive | inactive | inactive | 0.599% [at 42.5 µM]
N#CN=C1SCCN1Cc1ccc(Cl)nc1 | inactive |  | inactive | inactive | inactive | inactive | inactive | inactive | inactive | 7.53%
Oc1ccc2c3c1O[C@H]1[C@@H](O)C=C[C@H]4[C@@H](C2)NCC[C@@]341 | inactive | inactive |  | inactive | inactive | inactive | inactive |  |  | -18.1%
CN=CNc1ccc(C)cc1C | inactive |  | inactive | inactive | inactive | inactive |  | inactive | inactive | 1.36%
CC(C)(N)Cc1ccc(Cl)cc1 | inactive |  | inactive | inactive | inactive | inactive | inactive | inactive |  | 
C=C(Cl)CSC(=S)N(CC)CC | inactive |  | inactive | inactive | inactive | inactive |  | inactive |  | 
CC(C)(C)C(=O)Cl | inactive | inactive | inactive | inactive | inactive | inactive | inactive |  |  | 
O=c1[nH]c2ccccc2o1 | inactive |  | inactive | inactive | inactive | inactive |  | inactive | inactive | -3.64%
CC(C)NCC(O)c1ccc([N+](=O)[O-])cc1 (centres undefined) | inactive |  | inactive | inactive | inactive | inactive | inactive | inactive |  | 
COC1=CC(=O)O[C@@H](/C=C/c2ccccc2)C1 | inactive | inactive |  | inactive | inactive | inactive | inactive | inactive | inactive | 12.9%
O=c1[nH]c2ccccc2n1C1CCNCC1 | inactive |  | inactive | inactive | inactive | inactive | inactive | inactive |  | 
CCN(CCO)CCn1c(Cc2ccccc2)nc2c1c(=O)n(C)c(=O)n2C | inactive |  | inactive | inactive | inactive | inactive | inactive | inactive | inactive | -1.48% [at 42.5 µM]
C=CC(=O)OCCN(C)C | inactive |  | inactive | inactive |  |  | inactive | inactive | inactive | 3.26%
CC(Cc1ccccc1)NCCCCl (centres undefined) | inactive |  | inactive | inactive | inactive | inactive |  | inactive |  | 
CN(C)CCc1c[nH]c2cccc(OP(=O)(O)O)c12 | inactive | inactive |  | inactive | inactive | inactive | inactive |  |  | 
CCCN1CCC[C@@H]2Cc3[nH]ncc3C[C@H]21 | inactive | inactive |  | inactive | inactive | inactive | inactive | inactive | inactive | 0.879% [at 42.5 µM]
O=C(O)C(Br)(Br)Br |  | inactive | inactive | inactive | inactive | inactive | 49 µM (active) | inactive | inactive | 0.595%
COc1ccccc1OC | inactive |  | inactive | inactive | inactive |  | inactive |  | inactive | 2.11%
CC(=O)CN(CC(C)=O)N=O |  | inactive | inactive | inactive | inactive | inactive | inactive | inactive | inactive | -3.56%
CCCN1CCC[C@@H]2Cc3nc(N)ncc3C[C@H]21 | inactive |  |  | inactive | inactive |  | inactive | inactive | inactive | 3.55% [at 42.5 µM]
CCOP(=S)(OCC)Oc1ccc(Cl)cc1Cl | inactive |  | inactive | inactive | inactive | inactive | inactive |  |  | 

Reference: PubChem BioAssay (Tox21)
